ALDH1A1 inh: qHTS Assay for Inhibitors of Aldehyde Dehydrogenase 1 (ALDH1A1); Purified ALDH1A1, NADH fluorescence, propionaldehyde substrate; 220,000 compounds, 7.3% hits; AID 1030, 2008; Potency, µM (highest dose often 75.3 µM), without a hit: top-dose activity, negative = inhibition, hits mostly inhibitors; active = well fitted inhibition curve with a large enough effect, not every such curve was filed as active; inconclusive = small, poorly fitted or top-dose-only effect, or another doubt; inactive = no such curve, though single readings can be large or run the other way;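 note: potency is the fitted concentration of half-maximal effect; plate controls were no enzyme wells and a reference inhibitor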
Target sequence (P00352 whole entry, looked up): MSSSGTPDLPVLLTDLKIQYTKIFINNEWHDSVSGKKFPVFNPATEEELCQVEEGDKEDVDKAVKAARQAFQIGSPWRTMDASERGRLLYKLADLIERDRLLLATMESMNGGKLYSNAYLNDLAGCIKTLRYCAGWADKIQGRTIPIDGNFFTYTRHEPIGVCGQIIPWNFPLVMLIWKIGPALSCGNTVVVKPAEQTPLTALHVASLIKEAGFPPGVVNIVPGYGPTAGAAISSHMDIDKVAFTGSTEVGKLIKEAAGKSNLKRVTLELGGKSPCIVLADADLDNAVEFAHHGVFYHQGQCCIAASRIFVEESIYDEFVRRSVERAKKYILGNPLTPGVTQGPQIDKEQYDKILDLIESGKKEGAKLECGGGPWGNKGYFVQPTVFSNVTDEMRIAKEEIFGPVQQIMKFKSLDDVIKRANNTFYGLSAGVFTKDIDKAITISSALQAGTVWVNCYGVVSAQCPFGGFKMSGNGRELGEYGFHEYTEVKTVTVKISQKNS
KDM4E inh: qHTS Assay for Inhibitors of Human Jumonji Domain Containing 2E (JMJD2E); JMJD2E catalytic domain, FDH-coupled NADH fluorescence (FDH is formaldehyde dehydrogenase); Potency, µM (highest dose often 57.1 µM), inactives show at the top dose activity change, negative = inhibition, most hits filed as inhibitors; 230,000 compounds, 1.6% hits; AID 2147, 2009; active = well fitted inhibition curve with a large enough effect, not every such curve was filed as active; inconclusive = small, poorly fitted or top-dose-only effect, or another doubt; inactive = no such curve, though single readings can be large or run the other way;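 note: potency is the fitted concentration of half-maximal effect; 0% = wells with enzyme and -100% = buffer wells without enzyme; nearly all actives have a fitted effect of over 50% in size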
HTT ATP protect: qHTS Multiplex Assay to Identify Dual Action Probes in a Cell Model of Huntington: Cytoprotection (ATP); AID 1471, 2008; PC12 HTT-Q103 induced, cytoprotection, ATP luminescence, 40 h; Potency, µM (highest dose often 56.4 µM), without a hit: cytoprotection (ATP increase), most hits filed as activators; 230,000 compounds, 0.14% hits; note: potency is the fitted concentration of half-maximal effect; % of control where 0% means no effect; nearly all actives have a fitted effect of over 45% in size
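Stable PC12 Q103-GFP cells in serum-supplemented, phenol red-free DMEM; induction by tebufenozide at 100 nM final; compound dose series; cell viability quantified luminescently from ATP.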
CBFb-RUNX1 inh: qHTS Assay for Compounds Blocking the Interaction Between CBF-beta and RUNX1 for the Treatment of Acute Myeloid Leukemia; Runt-related transcription factor 1 (Homo sapiens) + Core-binding factor subunit beta …; AlphaScreen CBFb-His/RUNX1-biotin binding, biochemical; Potency, µM (highest dose often 59.8 µM), for inactives: top-dose activity, negative = inhibition, most hits filed as inhibitors; 230,000 tested, under 10 active; note: % of control where 0% means no effect
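CBF-beta (His) and RUNX1 (biotin), 30 nM each; 20 min preassociation; + compound, 15 min; + beads 50 ng each (Ni, streptavidin), 90 min; RT; AlphaScreen read.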
HTT aggregate: qHTS Multiplex Assay to Identify Dual Action Probes in a Cell Model of Huntington: Aggregate Formation (GFP); 220,000 compounds, 1.1% hits; AID 1688, 2009; PC12 HttQ103-GFP aggregates, Acumen cytometry, 40 h; Potency, µM (highest dose often 46.1 µM), inactives show top-dose activity change, negative = inhibition, actives largely listed as inhibitors; note: potency is the fitted concentration of half-maximal effect; % is set by controls: 0 for no effect and ±100 for the full control effect; nearly all actives have a fitted effect of over 60% in size
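PC12 cells stably carrying ecdysone-inducible HTT exon 1 Q103–GFP were induced with tebufenozide (100 nM final) and treated with library compounds in titration. GFP aggregates in lysates were counted by laser scanning cytometry.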
HPGD block: qHTS Assay for Inhibitors of HPGD (15-Hydroxyprostaglandin Dehydrogenase); purified HPGD, NADH fluorescence kinetic, PGE2 substrate; Potency, µM, for inactives: top-dose activity change, negative = inhibition, actives largely listed as inhibitors; AID 894, 2007; 150,000 compounds, 4.3% hits; 15-hydroxyprostaglandin dehydrogenase [NAD(+)] (Homo sapiens), P15428; active = well fitted inhibition curve with a large enough effect, not every such curve was filed as active; inconclusive = small, poorly fitted or top-dose-only effect, or another doubt; inactive = no such curve, though single readings can be large or run the other way; note: potency is the fitted concentration of half-maximal effect; % is set by controls: 0 for no effect and ±100 for the full control effect
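20 nM HPGD preincubated 15 min at room temperature with compound in 50 mM Tris-HCl pH 8, 0.01% Tween 20. Started with 1 mM NAD+ and 30 uM prostaglandin E2; NADH fluorescence (360/450 nm) read 5 times over 30-s intervals, last minus first.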
* hit, by the source's call; u = inconclusive; x = no result shown; ! = a repeat was not active; [ ] = another dose, or the depositor's remark. The list is not random: actives were taken first. Their share in the collection is about 9.8%. Unless noted, calls come from the whole dose curve; as a rule, active = well fitted curve in the direction sought with a large enough effect; inconclusive = small, poorly fitted or top-dose-only effect, or another doubt; inactive = no such curve, though single readings can be large; an effect the other way counts as inactive or inconclusive.

SMILES | ALDH1A1 inh | KDM4E inh | HTT ATP protect | CBFb-RUNX1 inh | HTT aggregate | HPGD block
CCC1NC(=O)C(NC(=O)c2ncccc2O)C(C)OC(=O)C(c2ccccc2)NC(=O)C2CC(=O)CCN2C(=O)C(Cc2ccccc2)N(C)C(=O)C2CCCN2C1=O (configuration not stated) | x | x | 11.3% | x | 9.2% | x
CN(C)n1cccc1/C=C(\C#N)S(=O)(=O)c1ccc(Cl)cc1 | x | -4.8% | 35.6%[10 µM] | -10.6% | 25.8%[9.22 µM] | x
O=C(Nc1ccccc1)/C(=C/c1ccccc1)c1ccccc1 | u | 28.2µM* | -43.9% | 29.2% | u | u
COc1ccc(C(=O)Cn2nnc(-c3ccccc3NC(=O)C3CCCCC3)n2)cc1 | 0.282µM* | 4.8% | -20.4% | 11.9% | 12.6µM* | -13.2%
CC1CCCC(NC(=O)COC(=O)CCC2CCCC2)C1C (configuration not stated) | 11.2µM* | 0.5% | 2.8% | 9.9% | -15.7% | u
CCOc1ccc(NCc2nnc(SCc3ccc(Cl)cc3)n2-c2ccccc2)cc1 | 15.8µM* | -6.7% | 10.3%[10 µM] | u | u | -5.4%
O=c1[nH]c(/C(Cl)=C/c2cc(Cl)ccc2O)nc2cc(Cl)ccc12 | 6.8% | u | 20.9%[10 µM] | -7.9% | u | 8.91µM*
COC(=O)c1ccc(N2C(=O)CC(SCC(=O)Nc3ccc(OC)cc3)C2=O)cc1 (configuration not stated) | x | -1.2% | -4.7%[10 µM] | -0.3% | -30.1%[9.22 µM] | x
CC(=O)Nc1ccc(S(=O)(=O)Nc2nc3ccc([N+](=O)[O-])cc3s2)cc1 | 14.1µM* | 7.6% | 38.7%[10 µM] | -3.5% | 13.0% | x
O=[N+]([O-])c1ccc(N/N=C/c2cn(Cc3ccc(F)cc3)c3ccccc23)nc1 | 17.8µM* | -2.4% | -18.8%[10 µM] | -6.9% | 9.3% | -21.4%
Cc1cc(/C=C(\C#N)C(=O)Nc2ccc(F)cc2)c(C)n1-c1ccc(N2CCOCC2)c([N+](=O)[O-])c1 | 15.8µM* | -3.1% | -11.7% | -2.6% | -17.4% | -16.0%
O=C(c1cccc(F)c1)N1CCc2ccccc2C1 | 14.1µM* | -2.0% | -7.4% | 5.8% | -26.5% | 5.01µM*
CCOC(=O)c1c(C)oc2c1c(C=NC1CCS(=O)(=O)C1)c(O)c1ccccc12 (configuration not stated) | 7.3% | -1.4% | -19.1% | 1.4% | -15.3% | -19.7%
CC(C)COCC(CN(Cc1ccccc1)c1ccccc1)N1CCCC1 (configuration not stated) | -12.3% | 14.1µM*! | -140.8% | -8.6% | u | 3.7%
O=C(O)CCCC(=O)Nc1ccc(OCc2nc3ccccc3s2)cc1 | 1.78µM* | u | -8.9%[10 µM] | -13.9% | -13.2%[9.22 µM] | x
Cc1cc(C(=O)COC(=O)CN=C2NS(=O)(=O)c3ccccc32)c(C)n1CCc1ccc(Cl)cc1 | 15.4% | -0.2% | -1.0%[10 µM] | -21.1% | 9.1% | -2.6%
Cc1ccc(NP(=O)(Nc2ccc(C)cc2)Nc2ccc(C)cc2)cc1 | -2.0% | -12.8% | -5.7%[10 µM] | 6.6% | -26.2% | x
CCOc1cc(/C=N/n2cnnc2)ccc1OS(=O)(=O)c1ccccc1 | 12.6µM* | u | -26.6%[1.9 µM] | -0.4% | 20.6%[9.22 µM] | x
O=C1c2cccc3cccc(c23)C(=O)N1/N=C/c1ccc(O)cc1O | 0.8% | 8.2% | x | -6.1% | -25.3% | -5.3%
CC(C)(C)Cc1nnc(NS(=O)(=O)Cc2ccccc2)s1 | 25.1µM* | -9.4% | 2.5%[10 µM] | 2.8% | 9.8% | -19.2%
BrC(=C\c1ccccc1)/C=N/Nc1nc(N2CCOCC2)nc(N2CCOCC2)n1 | -0.1% | -9.4% | 17.9%[10 µM] | -1.5% | 28.2% | 15.8µM*
CC(=O)N1[C@H](Cc2ccccc2)C=C[C@]1(C)C(=O)NCc1ccc(C)o1 | 7.6% | -0.5% | -3.0% | 0.6%[2.36 µM] | 3.7% | 22.4µM*!
O=C(NCCc1cnn(-c2ccccc2)c1)c1cc(COc2c(F)cccc2F)on1 | -13.6% | 4.8% | -17.0%[10 µM] | 11.7% | -6.0%[9.22 µM] | x
COc1cccc(NC(=O)Nc2ccc(C(C)(C)C)cc2)c1 | 1.5% | -7.5% | 2.5%[10 µM] | 4.3% | u | x

Screens as filed in PubChem.
